# Measured values as given in PubChem BioAssay (NCATS).
# Inconclusive results are not listed. A number with no mark means an inactive call. Calls of active or inactive are those of the source. The call rests on the fitted dose curve; in most records, active means well fitted curve in the direction sought with a large enough effect; inconclusive means small, poorly fitted or top-dose-only effect, or another doubt; inactive means no such curve, though single readings can be large; an effect the other way counts as inactive or inconclusive.
# How the values were obtained:
# HEK293 = experiment: Cytotoxic Profiling of Annotated Libraries Using Quantitative High-Throughput Screening (AID 1296008); settings: Five cell lines viability, CellTiter-Glo ATP luminescence, 48-72 h; max response: hits give low values; further: nearly all actives have a fitted effect of over 60% in size
# Summary of the method: (§1)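 Cells exposed to compounds for 48 or 72 hr at 37 degrees Celsius. Viability read as ATP-coupled luminescence with CellTiter-Glo after 10 min at room temperature.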
# KB-3-1 = experiment: as above; settings: Five cell lines viability, CellTiter-Glo ATP luminescence, 48-72 h; max response: hits give low values
# Summary of the method: as §1
# NIH3T3 = experiment: as above; settings: Five cell lines viability, CellTiter-Glo ATP luminescence, 48-72 h; max response: hits give low values
# Summary of the method: as §1
# C33A = experiment: Primary qHTS to identify gynecologic anti-cancer compounds using libraries of approved drugs and bioactive compounds (AID 1345084); settings: Gynecologic cancer cell panel viability, ATPlite luminescence, 48 h; series mostly up to 57.5 µM; further: nearly all actives have a fitted effect of over 55% in size
# Summary of the method: (§2)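 ATP-based viability (ATPlite), 1,000 cells/well, 16 h pre-incubation, 48 h compound at 37 C, 5% CO2, 15 min RT before read.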
# CASKI = experiment: as above; settings: Gynecologic cancer cell panel viability, ATPlite luminescence, 48 h; series mostly up to 57.5 µM
# Summary of the method: as §2
# Es-2 = experiment: as above; settings: Gynecologic cancer cell panel viability, ATPlite luminescence, 48 h; series mostly up to 57.5 µM
# Summary of the method: as §2
# HeLa = experiment: as above; settings: Gynecologic cancer cell panel viability, ATPlite luminescence, 48 h; series mostly up to 57.5 µM
# Summary of the method: as §2
# Hek293T = experiment: as above; settings: Gynecologic cancer cell panel viability, ATPlite luminescence, 48 h, control line for the selectivity index; series mostly up to 57.5 µM
# Summary of the method: as §2
# JEG-3 = experiment: as above; settings: Gynecologic cancer cell panel viability, ATPlite luminescence, 48 h; series mostly up to 57.5 µM
# Summary of the method: as §2
# CAOV3 = experiment: as above; settings: Gynecologic cancer cell panel viability, ATPlite luminescence, 48 h; series mostly up to 57.5 µM
# Summary of the method: as §2
# On the % scale 0 is the no-effect control and ±100 the full control effect; potency means the concentration at half of the fitted maximal effect.
compound,measurement,setting,value
CCO[C@@H]1OC(=O)C[C@@H]1NC(=O)[C@@H]1CCCN1C(=O)[C@@H](NC(=O)c1ccc(N)c(Cl)c1)C(C)(C)C,max response,HEK293,1.39%
same,max response,KB-3-1,2.91%
same,max response,NIH3T3,-4.45%
same,Potency,C33A,inactive
same,Potency,CASKI,inactive
same,Potency,Es-2,inactive
same,Potency,HeLa,inactive
same,Potency,Hek293T,inactive
same,Potency,JEG-3,inactive
CC(=O)OC12COC1CC(O)C1(C)C(=O)C(O)C3=C(C)C(OC(=O)C(O)C(NC(=O)OC(C)(C)C)c4ccccc4)CC(O)(C(OC(=O)c4ccccc4)C21)C3(C)C (stereo not drawn),max response,HEK293,-76.3%
same,Potency,KB-3-1,1.8 nM (active)
same,Potency,NIH3T3,16.4 nM (active)
same,Potency,C33A,inactive
same,Potency,CAOV3,inactive
same,Potency,JEG-3,inactive
C=CC1C(OC2OC(CO)C(O)C(O)C2O)OC=C2C(=O)N3C(C(=O)O)Cc4c([nH]c5ccccc45)C3CC21 (stereo not drawn),max response,HEK293,0.732%
same,max response,KB-3-1,6.21%
same,max response,NIH3T3,-3.8%
same,Potency,C33A,inactive
same,Potency,CASKI,inactive
same,Potency,Es-2,inactive
same,Potency,HeLa,inactive
same,Potency,Hek293T,inactive
same,Potency,JEG-3,inactive
C[C@@H]1O[C@@H](O[C@H]2[C@H](O[C@H]3CC[C@@]4(C)C(CC[C@]5(C)C4CC=C4[C@@H]6CC(C)(C)CC[C@]6(C(=O)O[C@@H]6OC[C@H](O)[C@H](O)[C@H]6O[C@@H]6O[C@@H](C)[C@H](O[C@@H]7O[C@H](CO)[C@@H](O)[C@H](O)[C@H]7O)[C@H](O)[C@H]6O)[C@H](O)C[C@]45C)C3(C)C)O[C@H](CO)[C@@H](O[C@@H]3OC[C@@H](O)[C@H](O)[C@H]3O)[C@@H]2O)[C@H](O)[C@H](O)[C@H]1O (stereo partly drawn),max response,HEK293,4.66%
same,outcome,KB-3-1,inactive
same,max response,NIH3T3,-3.79%
same,"activity change, negative = cytotoxicity",C33A,-7.19% [at 6.55 µM]
same,"activity change, negative = cytotoxicity",CASKI,6.32% [at 6.55 µM]
same,"activity change, negative = cytotoxicity",Es-2,0.0947% [at 6.55 µM]
same,"activity change, negative = cytotoxicity",HeLa,-17.4% [at 6.55 µM]
same,"activity change, negative = cytotoxicity",Hek293T,6.66% [at 6.55 µM]
same,"activity change, negative = cytotoxicity",JEG-3,5.72% [at 6.55 µM]
CN(C)CCCCC(=O)Nc1ccc(NC(=S)NC(=O)c2ccc(C(C)(C)C)cc2)cc1,Potency,HEK293,6510 nM (active)
same,Potency,KB-3-1,14600 nM (active)
same,Potency,NIH3T3,7310 nM (active)
same,Potency,C33A,inactive
same,Potency,CASKI,inactive
same,Potency,JEG-3,inactive
CC1CCC2(C(=O)O)CCC3(C)C(=CCC4C5(C)CCC(OC(=O)/C=C/c6ccccc6)C(C)(C)C5CCC43C)C2C1C (stereo not drawn),max response,HEK293,-4.63%
same,max response,KB-3-1,3.54%
same,max response,NIH3T3,-3.46%
same,Potency,C33A,inactive
same,Potency,CAOV3,inactive
same,Potency,CASKI,inactive
same,Potency,Es-2,inactive
same,Potency,HeLa,inactive
same,Potency,Hek293T,inactive
same,Potency,JEG-3,inactive
CN(C)C/C=C/C(=O)Nc1cccc(C(=O)Nc2ccc(Nc3nccc(-c4cccnc4)n3)cc2)c1,Potency,HEK293,5800 nM (active)
same,Potency,KB-3-1,3660 nM (active)
same,Potency,NIH3T3,10300 nM (active)
same,Potency,C33A,12600 nM (active)
same,Potency,CASKI,7080 nM (active)
same,Potency,HeLa,20000 nM (active)
C[S+](CC[C@H](N)C(=O)[O-])C[C@H]1O[C@@H](n2cnc3c(N)ncnc32)[C@H](O)[C@@H]1O (stereo partly drawn),max response,HEK293,3.53%
same,max response,KB-3-1,3.65%
same,max response,NIH3T3,-4.29%
same,Potency,C33A,inactive
same,Potency,CASKI,inactive
same,Potency,Es-2,inactive
same,Potency,HeLa,inactive
same,Potency,Hek293T,inactive
same,Potency,JEG-3,inactive
Cc1cc(Nc2ccc(NC(=O)c3ccc(Nc4ccnc5ccccc45)cc3)cc2)nc(N)n1,Potency,HEK293,3260 nM (active)
same,Potency,KB-3-1,4610 nM (active)
same,Potency,NIH3T3,18400 nM (active)
same,Potency,C33A,5620 nM (active)
same,Potency,CAOV3,2240 nM (active)
same,Potency,CASKI,3550 nM (active)
same,Potency,HeLa,11200 nM (active)
same,Potency,Hek293T,25100 nM (active)
same,Potency,JEG-3,28200 nM (active)
Cc1ccc([N+](=O)[O-])cc1S(=O)(=O)N(C)/N=C/c1cnc2ccc(Br)cn12,Potency,HEK293,103 nM (active)
same,Potency,KB-3-1,146 nM (active)
same,Potency,NIH3T3,461 nM (active)
same,Potency,C33A,316 nM (active)
same,Potency,CASKI,316 nM (active)
same,Potency,Es-2,398 nM (active)
same,Potency,HeLa,316 nM (active)
same,Potency,Hek293T,316 nM (active)
CC[C@H](CO)Nc1nc(NCc2ccc(-c3ccccn3)cc2)c2ncn(C(C)C)c2n1,Potency,HEK293,206 nM (active)
same,Potency,KB-3-1,116 nM (active)
same,Potency,NIH3T3,517 nM (active)
same,Potency,C33A,1260 nM (active)
same,Potency,CASKI,2510 nM (active)
same,Potency,Es-2,794 nM (active)
same,Potency,HeLa,3160 nM (active)
FC(F)(F)c1ccc(Nc2nc(-c3c(C(F)(F)F)nc4ccccn34)cs2)cc1,Potency,HEK293,326 nM (active)
same,Potency,KB-3-1,206 nM (active)
same,Potency,NIH3T3,1300 nM (active)
same,Potency,C33A,20000 nM (active)
same,Potency,CASKI,inactive
same,Potency,Es-2,2000 nM (active)
same,Potency,HeLa,891 nM (active)
C=C1C(=O)O[C@@H]2C/C(C)=C\C(=O)/C=C(\C)[C@@H](OC(=O)/C(C)=C\C)[C@H](O)[C@@H]12,Potency,HEK293,1610 nM (active)
same,Potency,KB-3-1,11400 nM (active)
same,Potency,NIH3T3,10100 nM (active)
same,Potency,C33A,10000 nM (active)
same,Potency,CAOV3,7940 nM (active)
same,Potency,CASKI,inactive
same,Potency,Es-2,4470 nM (active)
same,Potency,Hek293T,7940 nM (active)
same,Potency,JEG-3,7080 nM (active)
C[C@H](NC(=O)CCc1nc2ccccc2c(=O)[nH]1)c1ccccc1,max response,HEK293,-7.11%
same,max response,KB-3-1,-7.76%
same,max response,NIH3T3,-5.46%
same,Potency,C33A,inactive
same,Potency,CAOV3,inactive
same,Potency,CASKI,inactive
same,Potency,Es-2,inactive
same,Potency,HeLa,inactive
same,Potency,Hek293T,inactive
same,Potency,JEG-3,inactive
CC(=O)O[C@@H]1C[C@H](O)[C@@]23CO[C@H](O)[C@]1(C)C2C[C@@H](O)[C@]1(C)C3C(=O)[C@H](OC(C)=O)[C@@]2(C)[C@H](c3ccoc3)C[C@H]3O[C@]321 (stereo partly drawn),Potency,HEK293,343 nM (active)
same,Potency,KB-3-1,137 nM (active)
same,Potency,NIH3T3,432 nM (active)
same,Potency,C33A,1120 nM (active)
same,Potency,CAOV3,1120 nM (active)
same,Potency,CASKI,inactive
same,Potency,Es-2,501 nM (active)
same,Potency,Hek293T,2510 nM (active)
same,Potency,JEG-3,inactive
